# According to PubChem BioAssay AID624296 (National Center for Advancing Translational Sciences (NCATS), 2012):
# Among all 350,000 compounds or so, about 9,900 (2.8%) were called active. About 15% were inconclusive and are not listed. The full list was thinned out, with actives kept by preference. Unmarked numbers belong to inactive results. Calls follow the shape of the dose curve; as a rule, active = well fitted activation curve with a large enough effect; inconclusive = small, poorly fitted or top-dose-only effect; inactive = no such curve, though single readings can be large or run the other way.
# Assay: A quantitative high throughput screen for small molecules that induce DNA re-replication in MCF 10a normal breast cells. Also: nearly all actives have a fitted effect of over 50% in size. As to activity, positive = re-replication: % of control where 0% means no effect.
# Settings: MCF 10A DNA re-replication, Hoechst nuclear intensity, 48 h; series mostly up to 46.1 µM; activity, positive = re-replication: at the top concentration
# Potency is read from the fitted curve at half-maximal effect.
SMILES,"activity, positive = re-replication [%]",Potency
O=C(NC1CCCCCC1)c1cccnc1Sc1ccc(Cl)cc1,–,18.4 µM (active)
O=C(O)C(c1cccs1)C1(O)CCCCC1 (stereo not drawn),0.694,–
C/C(=C\c1ccccc1)C1NC(=O)c2c(sc3c2CCCC3)N1 (stereo not drawn),–,20.6 µM (active)
Cc1ccc(C(=O)NCC(c2cccs2)N(C)C)cc1S(=O)(=O)N1CCOCC1 (stereo not drawn),26.2,–
CCOC(=O)C1CCN(CC(=O)Nc2ccc(OC)c(S(=O)(=O)N3CCCCC3)c2)CC1,-0.144,–
N#CCC(=O)N/N=C/c1cn(Cc2ccc3ccccc3c2)c2ccccc12,–,10.3 µM (active)
Cc1onc(-c2c(F)cccc2Cl)c1C(=O)Nc1cccc(S(=O)(=O)N2CCCCC2)c1,–,14.6 µM (active)
O=C(CCl)NNc1nc(-c2ccccc2)c2cc(Cl)ccc2n1,13.2,–
COc1ccc(/C=C/C(=O)Nc2c(C)nn(C)c2C)cc1COc1ccc(Br)cc1,–,4.61 µM (active)
CCCN(C(=O)COC(=O)CNS(=O)(=O)c1ccc(NC(C)=O)cc1)C1CCS(=O)(=O)C1 (stereo not drawn),-8.12,–
Cc1ccc(-c2nn(-c3ccccc3)cc2/C=C2\SC(=S)N(CCCCCC(=O)O)C2=O)o1,–,18.4 µM (active)
Cc1ccc(C(=O)Nc2ccc3c(c2)OCCO3)cc1S(=O)(=O)N1CCOCC1,8.12,–
Cc1ccccc1NC(=O)CNc1ccccc1N1CCCCC1,27,–
Cc1c(CCC(=O)O)c(=O)oc2cc3occ(-c4ccccc4)c3cc12,-9.98,–
C=CCn1c(=S)[nH]c2nc3c(cc2c1=O)COC(C)(C)C3,1.01,–
CSCCC(NS(=O)(=O)c1ccc(C)cc1)C(=O)N(C)CC(=O)Nc1ccccc1Br (stereo not drawn),4.3,–
CC(=O)c1c(C)oc2ccc(NS(=O)(=O)c3ccccc3)cc12,-11.8,–
CCOc1cccc(=O)c2c(C)n(CC3CCCO3)c(C)c12 (stereo not drawn),10.7,–
O=C(Nc1nnc(-c2ccccc2)o1)c1cc(-c2cccs2)nc2ccccc12,–,2.06 µM (active)
Cc1cc(NC(=O)CSc2nnc(-c3ccco3)n2N)no1,0.431,–
CN(C)C(=O)CCc1ccc2c3c([nH]c2c1)[C@]1(CCC2CCCC2)[C@@H](C(=O)N2CCOCC2)C[C@H](CC(=O)NCc2ccco2)C(=O)N1CC3,0.547,–
CC(=O)c1sc(N/N=C/c2ccc(C(C)C)cc2)nc1C,–,13 µM (active)
Cc1nn(Cc2ccccc2)c2c1C(c1ccccc1)C(C#N)=C(N)O2 (stereo not drawn),-2.92,–

SMILES,"activity, positive = re-replication [%]",Potency
COc1cc(COCC(O)CN2CCN(Cc3ccc4c(c3)OCO4)CC2)cc(OC)c1OC (stereo not drawn),-4.04,–
COc1cnn(-c2ccc([N+](=O)[O-])cc2)c(=O)c1Cl,–,18.4 µM (active)
Cc1cccc(N(CC(=O)Nc2ccc(-c3nc4ccc(C)cc4s3)cc2)S(C)(=O)=O)c1,–,14.6 µM (active)
COc1ccc(OC)c(S(=O)(=O)Nc2c(C)nn(C)c2C)c1,2.29,–
CN(CC(=O)NCCc1ccc(F)cc1)CC(=O)Nc1ccc(F)c(F)c1F,2.2,–
COc1ccc(S(=O)(=O)N(C)C[C@H]2Oc3ccc(NS(=O)(=O)c4cccs4)cc3CC(=O)N([C@H](C)CO)C[C@H]2C)cc1,6.63,–
CCN1CCN(CCNC(=O)c2ccc(/C=C3/Sc4ccccc4N(Cc4cccc(C)c4)C3=O)cc2)CC1,–,6.51 µM (active)
Cc1ccc(S(=O)(=O)N2CCN(C(=O)CN3C(=O)NC(C)(c4ccc(Cl)cc4)C3=O)CC2)c(C)c1 (stereo not drawn),-1.48,–
COc1ccc(CNC(=O)COC(=O)c2sccc2C)cc1OC,-0.751,–
COc1cccc(NC(=O)CN(C)C(=O)/C=C/c2cc(OC)ccc2OC)c1,0.159,–
Cc1cc(C)cc(NC(=O)CN2C(=O)c3ccccc3C2=O)c1,-6.92,–
CC1(C)CC(=O)C=C(c2ccc(Cl)c(C(F)(F)F)c2)C1,84.6,–
COc1ccc(OC)c(CN2CCN(C(=O)CNC(=O)c3cc(C)cc(C)c3)CC2)c1,15,–
CCC(CO)Oc1cc(NC(=O)c2ccc(Cl)cc2)c2ncn(C(C)C)c2c1 (stereo not drawn),0.301,–
Cc1ccsc1C(=O)NNC(=O)COc1ccc(Br)cc1,2.39,–
Cc1ccc(S(=O)(=O)N(C)C)cc1NC(=O)c1ccc(-n2cncn2)c([N+](=O)[O-])c1,1.7,–
O=C(COC(=O)c1ccc2c(c1)OCCO2)NCc1ccccc1,-0.36,–
CCN(CC)c1ccc(NC(=O)c2ccc(=O)[nH]c2)cc1S(=O)(=O)Nc1ccc(OC)cc1,18.9,–
COC(=O)c1cc(-c2cccs2)nc2ccccc12,-1.79,–
Cn1c(=O)c2c(nc(SCC(=O)Nc3ccccc3N3CCCCC3)n2C)n(C)c1=O,2.92,–
COc1ccccc1CSc1ncc(-c2ccc([N+](=O)[O-])cc2)[nH]1,–,11.6 µM (active)
CSc1ccc(Cl)c(C(=O)OCC(=O)N2CCNC2=O)c1,-3.13,–
Cc1nc2ccc(NC(=O)c3cccc(S(=O)(=O)N4CCOCC4)c3)cc2s1,9.34,–

SMILES,"activity, positive = re-replication [%]",Potency
CCC(=O)c1ccc(OCC(=O)N(CC)CC2COc3ccccc3O2)cc1 (stereo not drawn),2.74,–
COc1cc(C)ccc1OCC(=O)OCC(=O)c1ccc[nH]1,3.62,–
Cc1cc(N2CCN(S(=O)(=O)c3ccc(C)c(C)c3)CC2)c2ccccc2n1,–,10.3 µM (active)
O=C(CN1C(=O)NC2(CCCCCCC2)C1=O)NCc1ccc(F)cc1,15.7,–
CC1(C)N=C(N)NC(Nc2ccc(Cl)cc2)=N1,11,–
COc1ccccc1C(=O)N(C1=NC(C)CS1)c1ccc(Cl)cc1 (stereo not drawn),-0.302,–
O=C1C=C(c2ccnc3cc(Cl)ccc23)C[C@@H](c2ccc3c(c2)OCO3)C1,-2.45,–
COc1ccc(NS(=O)(=O)c2cc(NC(=O)c3ccc(S(=O)(=O)N(C)C)cc3)ccc2N2CCOCC2)cc1,1.21,–
CC(C)c1ccc2c(c1)c(SC(C)(C)C)c(CC(C)(C)C(=O)O)n2Cc1ccc(Cl)cc1,–,2.91 µM (active)
COc1cccc(NC(=O)CSc2nnc(C3CCCCC3)n2N)c1,-0.852,–
Nn1c(SCC(=O)Nc2nccs2)nnc1-c1ccco1,-0.773,–
C=CC[C@@H](CC(=O)N[C@@H](CO)Cc1ccccc1)C(=O)N[C@H](COC(=O)[C@H](CC=C)CC(=O)OC(C)(C)C)Cc1ccccc1,-10.2,–
O=C(O)c1ccccc1N=N/C(=N/Nc1cc(S(=O)(=O)O)ccc1O)c1ccccc1,-5.64,–
O=C(CCc1nc(-c2ccccc2)no1)Nc1cccc(C(=O)NC2CC2)c1,-2.58,–
CSCCC(NC(=O)c1ccccc1)C(=O)N1CCCCCCC1 (stereo not drawn),-1.68,–
CC(NC(=O)c1ccccc1)C(=O)OCC(=O)Nc1cccc(S(=O)(=O)N2CCCC2)c1 (stereo not drawn),-5.95,–
COc1ccc2nc(N3C(=O)C(O)=C(C(=O)c4ccco4)C3c3ccco3)sc2c1 (stereo not drawn),2.93,–
CCn1nc(C(=O)Nc2ccc(N3CCOCC3)cc2)c2ccccc2c1=O,3.71,–
COc1ccc2c(c1)C=CC1(O2)N(CCO)c2ccccc2C1(C)C (stereo not drawn),–,20.6 µM (active)
N#Cc1ccccc1S(=O)(=O)N1CCN(Cc2c(O)ccc3ccccc23)CC1,0.162,–
COc1nc(-c2ccc(Cl)cc2)ccc1-c1noc(-c2cccs2)n1,–,6.51 µM (active)
O=C(Nc1ccccc1N1CCOCC1)c1ccncc1,-0.281,–
